Unmarked numbers belong to inactive results. Inconclusive results are not listed. Calls of active or inactive are those of the source. Unless noted, calls come from the whole dose curve; as a rule, active = well fitted curve in the direction sought with a large enough effect in the repeat runs; inconclusive = weak or mixed curves; inactive = no such curve, though single readings can be large; an effect the other way counts as inactive or inconclusive.

This note sets out measurements from PubChem BioAssay (Tox21).

For experiment [1], the target named is Estrogen receptor beta (Homo sapiens) (UniProt Q92731). As to the kind of experiment: qHTS assay to identify small molecule agonists of the estrogen receptor beta (ER-beta) signaling pathway (AID 1259377; active = well fitted activation curve with a large enough effect in the signal ratio in the repeat runs, not every such curve was filed as active; the % refers to the signal ratio). In outline: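 Read-out: beta-lactamase FRET fluorescence. Cell line: ER-beta-UAS-bla HEK293T in 2% charcoal-stripped FBS. Exposure: 16 hr at 37C. Substrate step: 2 h at room temperature.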
On the technique in general: In qHTS, concentration-response curves come from the screen itself.

The target is the same in experiment [2]. As to the kind of experiment: qHTS assay to identify small molecule antagonists of the estrogen receptor beta (ER-beta) signaling pathway (AID 1259378; active = well fitted inhibition curve with a large enough effect in the signal ratio in the repeat runs, not every such curve was filed as active; the % refers to the signal ratio; note: potency is the fitted concentration of half-maximal effect). Summed up:
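Antagonist mode: compounds added to beta-lactamase reporter HEK293T ER-beta-UAS cells stimulated with E2 (1nM final), 16 hr at 37C. LiveBLAzer B/G FRET substrate, 2 hours room temperature, fluorescence read-out.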

Experiment [3] is described as follows: qHTS assay to identify small molecule agonists of the androgen receptor (AR) signaling pathway in the presence of an antagonist - cell viability counter screen (AID 1259379).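 For activity change, negative = cytotoxicity: MDA-kb2 human breast cancer cells carrying an MMTV luciferase reporter; series mostly up to about 92 µM.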 Note: nearly all actives have a fitted effect of over 25% in size. Note: potency is the fitted concentration of half-maximal effect. Summed up: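 MDA-kb2 cells (MMTV-luciferase, AR/GR), 3,000/well, 5 h attachment, then 3.0 µM nilutamide (final) and compounds at 15 concentrations. Viability by CellTiter-Fluor fluorescence after 16 h at 37 °C, 0% CO2, in the reporter wells.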

The target of experiment [4] is Androgen receptor (Homo sapiens) (UniProt P10275). As to the kind of experiment: qHTS assay to identify small molecule agonists of the androgen receptor (AR) signaling pathway in the presence of an antagonist (AID 1259381; calls by dose curve; note: nearly all actives have a fitted effect of over 15% in size). In outline:
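MDA-kb2 cells carrying MMTV-luciferase (AR/GR responsive), 3,000 cells/well, co-treated with 3.0 uM nilutamide final. Compounds at 15 concentrations, 16 hr at 37C without CO2. Luciferase luminescence read after 30 min with ONE-Glo.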

The nature of experiment [5]: qHTS assay to identify small molecule agonists or antagonists of the thyroid stimulating hormone receptor (TSHR) signaling pathway - wild type cell line counter screen (AID 1259384; calls by dose curve). Summed up:
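Counter screen in untransfected Hek293: compounds (15-point titration, triplicate) plus phosphodiesterase inhibitor Ro20-1724 added after 18 h plating; 30 min RT. Intracellular cAMP via competitive d2/cryptate immunoassay, 1 h incubation.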

In experiment [6] the target is Thyrotropin receptor (Homo sapiens) (UniProt P16473). As to the kind of experiment: qHTS assay to identify small molecule antagonists of the thyroid stimulating hormone receptor (TSHR) signaling pathway (AID 1259385; calls by dose curve; note: nearly all actives have a fitted effect of over 20% in size; note: potency is the fitted concentration of half-maximal effect). Summed up:
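Antagonist mode: compound-treated TSHR-expressing HEK293 cells were stimulated with 1.5 ng/mL TSH (final) in presence of Ro20-1724 for 30 min at RT. HTRF cAMP detection after 1 h; each compound tested at 15 concentrations, triplicate.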

The nature of experiment [7]: qHTS assay to identify small molecule agonists of the estrogen receptor alpha (ER-alpha) signaling pathway in the presence of an antagonist - cell viability counter screen (AID 1259386). For activity change, negative = cytotoxicity: series mostly up to about 92 µM.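 Note: cells exposed to compounds for 22 h at 37 °C before the viability read; nearly all actives have a fitted effect of over 30% in size.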 Note: potency is the fitted concentration of half-maximal effect. In outline:
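Cell viability in VM7Luc4E2 cells (endogenous full-length ER-alpha) measured by CellTiter-Fluor fluorescence in the same wells as the luciferase screen. Cells pre-cultured 5 days in charcoal-stripped serum, then treated 22 h with compounds at 15 concentrations plus 10.0nM ICI-182,780.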

Experiment [8] addresses Progesterone receptor (Homo sapiens) (UniProt P06401). As to the kind of experiment: qHTS assay to identify small molecule antagonists of the progesterone receptor (PR) signaling pathway (AID 1346795; active = well fitted inhibition curve with a large enough effect in the signal ratio in the repeat runs, not every such curve was filed as active; the % refers to the signal ratio; note: potency is the fitted concentration of half-maximal effect). In outline:
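In HEK293T cells bearing the PR-UAS-bla reporter, compound effects on promegestone-driven (1 nM) beta-lactamase expression are assessed after 16 hr using a fluorescent FRET substrate incubated 2 hr at room temperature.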

Experiment [9] can be described thus: qHTS assay to identify small molecule agonists of the TGF-beta/Smad signaling pathway - cell viability counter screen (AID 1346829). Note: top concentration of the series differs between compounds; nearly all actives have a fitted effect of over 45% in size. Summed up:
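Tox21 qHTS format: SBE-bla HEK 293T cells treated with DMSO-dissolved compounds for 5 hr; CellTiter-Glo luminescence after 30 min at room temperature.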

A short description of experiment [10]: qHTS assay to identify small molecule agonists of the TGF-beta/Smad signaling pathway (AID 1346859; active = well fitted activation curve with a large enough effect in the signal ratio in the repeat runs, not every such curve was filed as active; the % refers to the signal ratio; note: series mostly up to about 77 µM). In outline:
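Each well held 4,000 SBE-bla HEK 293T cells incubated overnight before compound addition; 5 hr later the cleavable FRET substrate went on for 2 hr at room temperature, and fluorescence was read at two emissions.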

In experiment [11] the target is Thyrotropin-releasing hormone receptor (Homo sapiens) (UniProt P34981). The experiment in a line: qHTS assay to identify small molecule antagonists of the thyrotropin-releasing hormone receptor (TRHR) signaling pathway (AID 1346877; active = well fitted inhibition curve with a large enough effect in the repeat runs, not every such curve was filed as active; note: series mostly up to about 51 µM). Summed up: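 TRHR-expressing HEK293 cells loaded with calcium dye for 2 h at 37 C; compounds pre-incubated 5 min at room temperature before TRH challenge at 1 nM final. Intracellular calcium fluorescence read kinetically for 3 min; 15 concentrations in triplicate.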

For experiment [12] the target is unchanged. The experiment in a line: qHTS assay to identify small molecule agonists of the thyrotropin-releasing hormone receptor (TRHR) signaling pathway (AID 1346891; calls by dose curve; note: series mostly up to about 58 µM). In outline: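 Screening of agonists relied on calcium signalling in HEK293 cells expressing human TRHR: dye loading 2 h at 37 °C preceded compound addition and a 3-min fluorescence time course.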

A short description of experiment [13]: qHTS assay to identify small molecule agonists of the estrogen receptor beta (ER-beta) signaling pathway - cell viability counter screen (AID 1259380). Note: nearly all actives have a fitted effect of over 30% in size. Note: potency is the fitted concentration of half-maximal effect. In outline:
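ER-beta-UAS-bla HEK293T cells in medium with 2% charcoal-stripped FBS, pre-incubated 6 hr, then treated 16 hr at 37C. Cytotoxicity read in the same wells by CellTiter-Glo luminescence after 30 min at room temperature.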

The nature of experiment [14]: qHTS assay to identify small molecule antagonists of the estrogen receptor beta (ER-beta) signaling pathway - cell viability counter screen (AID 1259382).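 For activity change, negative = cytotoxicity: HEK293T cells carrying ER-beta-UAS-bla reporter stimulated with estradiol; series mostly up to about 92 µM.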 Note: nearly all actives have a fitted effect of over 55% in size. Note: potency is the fitted concentration of half-maximal effect. Summed up:
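ER-beta-UAS-bla HEK293T cells in 2% charcoal-stripped FBS medium, treated with compound plus 1 nM 17-beta-estradiol for 16 h at 37C. Viability read by CellTiter-Glo luminescence after 30 min at room temperature in the same wells.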

For experiment [15], the target named is Estrogen receptor (Homo sapiens) (UniProt P03372). The experiment in a line: qHTS assay to identify small molecule agonists of the estrogen receptor alpha (ER-alpha) signaling pathway in the presence of an antagonist (AID 1259383; calls by dose curve; note: top concentration of the series differs between compounds; nearly all actives have a fitted effect of over 15% in size). Summed up: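 VM7Luc4E2 cells express endogenous full-length ER-alpha with an ERE-luciferase reporter and were hormone-deprived for 5 days. Compounds at 15 concentrations were added with 10.0nM ICI-182,780 for 22hr at 37C. Luminescence was read with ONE-Glo.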

Experiment [16] addresses Progesterone receptor (Homo sapiens) (UniProt P06401). The experiment in a line: qHTS assay to identify small molecule agonists of the progesterone receptor (PR) signaling pathway (AID 1346784; calls by dose curve; note: nearly all actives have a fitted effect of over 30% in size). Summed up: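 Compounds were tested for PR agonism in HEK 293T cells bearing a beta-lactamase gene under UAS control. Treatment lasted 16 hr at 37C; signal came from fluorescence of a FRET substrate.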

Experiment [17] can be described thus: qHTS assay to identify small molecule antagonists of the progesterone receptor (PR) signaling pathway - cell viability counter screen (AID 1346798). For activity change, negative = cytotoxicity: series mostly up to about 92 µM. Note: nearly all actives have a fitted effect of over 50% in size. Note: potency is the fitted concentration of half-maximal effect. Summed up:
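Following a 4 hr attachment, PR-UAS-bla HEK293T cells in charcoal-stripped FBS medium were exposed to compounds with R5020 for 16 hr; CellTiter-Glo was added and luminescence read after 30 min at room temperature.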

A short description of experiment [18]: qHTS assay to identify small molecule agonists of the progesterone receptor (PR) signaling pathway - cell viability counter screen (AID 1346799; calls by dose curve; note: nearly all actives have a fitted effect of over 45% in size; note: potency is the fitted concentration of half-maximal effect). In outline: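 Here, 3,000 PR-UAS-bla HEK293T cells per well were treated with compounds for 16 hr after a 6 hr preincubation at 37C and 5% CO2; cell viability is the CellTiter-Glo luminescence signal.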
A short description of experiment [19]: Human pregnane X receptor (PXR) small molecule agonists, qHTS cell viability counter screen (AID 1346977). Note: nearly all actives have a fitted effect of over 50% in size. Note: potency is the fitted concentration of half-maximal effect. Summed up:
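Tox21 qHTS format; PXR-Luc HepG2, 2,000/well, charcoal-stripped FBS 5%. Cpd exposure 24hr. Read: CellTiter-Fluor fluorescence, multiplexed with luciferase.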

Experiment [20] can be described thus: qHTS assay to identify small molecule antagonists of the TGF-beta/Smad signaling pathway - cell viability counter screen (AID 1346824). Note: nearly all actives have a fitted effect of over 50% in size. Summed up:
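Cytotoxicity counter-screen run in the same wells as the beta-lactamase Smad reporter read: CellTiter-Glo luminescence after 30 min at room temperature. HEK 293T SBE-bla cells had 5 hr compound exposure at 37 C with TGF-beta1 (0.25 ng/mL stock).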
% is set by controls: 0 for no effect and ±100 for the full control effect.

Chain of Estrogen receptor (Homo sapiens) (P03372 whole entry, looked up): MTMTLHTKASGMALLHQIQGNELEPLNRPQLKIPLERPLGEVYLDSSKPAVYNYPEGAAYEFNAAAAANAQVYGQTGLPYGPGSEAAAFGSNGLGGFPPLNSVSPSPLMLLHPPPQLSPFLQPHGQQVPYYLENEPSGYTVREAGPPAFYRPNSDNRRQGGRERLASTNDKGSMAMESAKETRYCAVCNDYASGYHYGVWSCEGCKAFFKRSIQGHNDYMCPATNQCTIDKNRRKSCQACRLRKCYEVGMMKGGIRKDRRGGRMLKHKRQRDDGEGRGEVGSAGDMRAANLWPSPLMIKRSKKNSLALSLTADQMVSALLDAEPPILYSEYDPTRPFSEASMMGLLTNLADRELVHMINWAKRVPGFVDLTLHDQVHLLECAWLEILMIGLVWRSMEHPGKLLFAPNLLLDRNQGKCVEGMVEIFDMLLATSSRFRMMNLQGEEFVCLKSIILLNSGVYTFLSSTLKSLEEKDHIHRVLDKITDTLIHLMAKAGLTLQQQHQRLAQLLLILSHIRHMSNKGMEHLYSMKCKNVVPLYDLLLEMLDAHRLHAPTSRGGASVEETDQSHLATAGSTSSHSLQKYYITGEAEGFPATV
Chain of Estrogen receptor beta (Homo sapiens) (Q92731 whole entry, looked up): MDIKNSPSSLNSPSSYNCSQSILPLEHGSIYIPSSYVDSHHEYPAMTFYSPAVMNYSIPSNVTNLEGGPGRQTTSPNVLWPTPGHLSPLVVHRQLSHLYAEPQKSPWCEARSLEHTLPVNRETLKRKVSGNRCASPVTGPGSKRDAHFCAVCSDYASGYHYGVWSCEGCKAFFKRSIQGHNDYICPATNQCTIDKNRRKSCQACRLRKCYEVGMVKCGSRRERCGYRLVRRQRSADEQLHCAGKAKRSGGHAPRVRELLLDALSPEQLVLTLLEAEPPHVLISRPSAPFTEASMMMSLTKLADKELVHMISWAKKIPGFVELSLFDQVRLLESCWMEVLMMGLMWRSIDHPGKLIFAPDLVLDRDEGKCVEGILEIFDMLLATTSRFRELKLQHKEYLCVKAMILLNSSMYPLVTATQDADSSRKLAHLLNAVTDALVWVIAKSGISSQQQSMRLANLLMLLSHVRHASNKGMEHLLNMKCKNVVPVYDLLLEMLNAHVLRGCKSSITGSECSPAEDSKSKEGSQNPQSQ
Chain of Progesterone receptor (Homo sapiens) (P06401 whole entry, looked up): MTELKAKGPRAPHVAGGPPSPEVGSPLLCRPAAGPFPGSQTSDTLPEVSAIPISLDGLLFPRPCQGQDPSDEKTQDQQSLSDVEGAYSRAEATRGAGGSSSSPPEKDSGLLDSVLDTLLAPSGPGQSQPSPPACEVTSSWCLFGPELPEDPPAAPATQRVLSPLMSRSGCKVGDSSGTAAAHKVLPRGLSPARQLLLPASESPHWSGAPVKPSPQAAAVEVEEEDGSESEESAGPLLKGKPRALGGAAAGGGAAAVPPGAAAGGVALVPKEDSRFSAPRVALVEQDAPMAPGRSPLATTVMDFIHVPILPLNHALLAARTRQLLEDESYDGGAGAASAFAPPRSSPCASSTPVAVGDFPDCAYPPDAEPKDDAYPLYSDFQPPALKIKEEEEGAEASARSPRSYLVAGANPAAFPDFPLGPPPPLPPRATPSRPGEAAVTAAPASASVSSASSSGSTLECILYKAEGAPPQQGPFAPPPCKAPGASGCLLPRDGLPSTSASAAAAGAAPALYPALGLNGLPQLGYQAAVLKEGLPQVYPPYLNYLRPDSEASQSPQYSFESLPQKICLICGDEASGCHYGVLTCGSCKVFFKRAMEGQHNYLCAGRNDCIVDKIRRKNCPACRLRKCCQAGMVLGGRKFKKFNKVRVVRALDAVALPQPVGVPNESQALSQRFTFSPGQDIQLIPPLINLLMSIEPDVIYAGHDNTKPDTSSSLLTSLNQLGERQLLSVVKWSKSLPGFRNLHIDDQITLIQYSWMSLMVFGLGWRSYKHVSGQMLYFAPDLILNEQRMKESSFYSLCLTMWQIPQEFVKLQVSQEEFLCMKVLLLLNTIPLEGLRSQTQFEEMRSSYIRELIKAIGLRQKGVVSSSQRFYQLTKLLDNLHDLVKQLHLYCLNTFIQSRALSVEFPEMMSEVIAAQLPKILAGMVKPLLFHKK
Chain of Thyrotropin receptor (Homo sapiens) (P16473 whole entry, looked up): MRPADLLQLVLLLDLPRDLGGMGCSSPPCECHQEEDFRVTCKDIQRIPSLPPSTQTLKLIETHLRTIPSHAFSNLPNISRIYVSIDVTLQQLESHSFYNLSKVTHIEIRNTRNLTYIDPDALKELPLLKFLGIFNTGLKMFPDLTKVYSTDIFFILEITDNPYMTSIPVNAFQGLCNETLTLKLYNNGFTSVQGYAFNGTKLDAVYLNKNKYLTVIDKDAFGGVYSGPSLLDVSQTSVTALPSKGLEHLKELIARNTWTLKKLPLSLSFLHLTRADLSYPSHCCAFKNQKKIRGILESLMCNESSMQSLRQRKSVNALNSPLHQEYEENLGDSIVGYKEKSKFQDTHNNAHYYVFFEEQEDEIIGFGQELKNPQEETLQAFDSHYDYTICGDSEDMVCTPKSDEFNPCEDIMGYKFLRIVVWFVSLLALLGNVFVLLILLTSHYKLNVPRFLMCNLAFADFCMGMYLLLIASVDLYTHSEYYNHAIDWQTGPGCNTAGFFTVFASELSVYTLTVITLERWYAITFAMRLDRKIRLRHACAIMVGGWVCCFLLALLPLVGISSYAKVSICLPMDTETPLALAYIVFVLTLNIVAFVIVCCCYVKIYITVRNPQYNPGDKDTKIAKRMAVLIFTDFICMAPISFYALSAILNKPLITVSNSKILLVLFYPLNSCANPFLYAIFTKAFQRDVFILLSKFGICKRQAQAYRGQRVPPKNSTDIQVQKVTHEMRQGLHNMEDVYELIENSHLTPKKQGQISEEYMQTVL
Chain of Thyrotropin-releasing hormone receptor (Homo sapiens) (P34981 whole entry, looked up): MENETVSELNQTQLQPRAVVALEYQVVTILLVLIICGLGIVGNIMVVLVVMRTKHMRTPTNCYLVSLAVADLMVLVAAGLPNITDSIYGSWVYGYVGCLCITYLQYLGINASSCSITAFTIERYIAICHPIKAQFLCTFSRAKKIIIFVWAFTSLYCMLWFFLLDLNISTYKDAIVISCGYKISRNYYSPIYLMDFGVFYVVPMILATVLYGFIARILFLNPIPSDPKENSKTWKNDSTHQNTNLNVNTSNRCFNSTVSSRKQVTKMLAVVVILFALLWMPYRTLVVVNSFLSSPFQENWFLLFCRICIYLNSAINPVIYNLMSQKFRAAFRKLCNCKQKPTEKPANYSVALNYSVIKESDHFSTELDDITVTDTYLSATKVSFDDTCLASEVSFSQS
Chain of Androgen receptor (Homo sapiens) (P10275 whole entry, looked up): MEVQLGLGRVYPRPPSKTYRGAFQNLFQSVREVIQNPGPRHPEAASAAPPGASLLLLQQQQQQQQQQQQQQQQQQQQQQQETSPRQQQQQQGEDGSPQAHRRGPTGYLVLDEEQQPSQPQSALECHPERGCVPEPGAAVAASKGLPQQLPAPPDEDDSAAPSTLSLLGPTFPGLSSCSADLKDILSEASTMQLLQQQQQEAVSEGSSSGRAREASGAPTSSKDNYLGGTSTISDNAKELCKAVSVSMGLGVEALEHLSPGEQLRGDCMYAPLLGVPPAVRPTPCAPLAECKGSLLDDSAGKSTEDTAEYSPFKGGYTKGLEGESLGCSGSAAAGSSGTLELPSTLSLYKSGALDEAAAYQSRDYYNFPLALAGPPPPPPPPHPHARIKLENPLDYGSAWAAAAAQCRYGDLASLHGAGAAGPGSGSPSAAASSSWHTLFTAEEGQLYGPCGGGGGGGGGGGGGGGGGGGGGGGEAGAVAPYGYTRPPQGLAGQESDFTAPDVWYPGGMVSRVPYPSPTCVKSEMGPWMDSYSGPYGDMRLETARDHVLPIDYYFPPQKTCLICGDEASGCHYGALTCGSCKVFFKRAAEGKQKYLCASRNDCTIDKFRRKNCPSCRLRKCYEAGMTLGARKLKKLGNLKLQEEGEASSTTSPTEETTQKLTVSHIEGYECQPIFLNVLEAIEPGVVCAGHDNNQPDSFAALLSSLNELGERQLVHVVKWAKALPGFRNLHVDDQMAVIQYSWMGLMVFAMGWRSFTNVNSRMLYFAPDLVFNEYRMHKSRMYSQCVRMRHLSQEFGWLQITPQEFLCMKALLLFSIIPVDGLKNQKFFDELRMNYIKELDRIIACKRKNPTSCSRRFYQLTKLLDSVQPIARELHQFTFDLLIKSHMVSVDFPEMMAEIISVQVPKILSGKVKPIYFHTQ

In the case of `Cc1ccc(-n2[nH]c(C)c(N=Nc3cccc(-c4cccc(C(=O)O)c4)c3O)c2=O)cc1C`, the Potency result in experiment [1], in [4], in experiment [6], in experiment [9], in [10] and in [11] was “inactive” each time. In addition, the Potency entry in experiment [12] is “inactive”. Also, the Potency in experiment [2] is 8.41 µM (active); in experiment [3], 29.8 µM (active); in experiment [7], 29.8 µM (active); in experiment [8], 18.8 µM (active). In addition, the compound was called inactive in experiment [5].

As for `CCN(CC)CCOc1ccc(C(O)(Cc2ccc(Cl)cc2)c2ccc(C)cc2)cc1` (stereo unspecified), the Potency result in experiment [1], in [15], in [7], in [10], in experiment [11] and in experiment [12] was “inactive” throughout. For the same compound, the Potency is 10.6 µM (active) in experiment [2]; 26.6 µM (active) in experiment [13]; 29.8 µM (active) in [14]; 29.8 µM (active) in experiment [6]; 26.6 µM (active) in [17]; 23.7 µM (active) in experiment [18]. Also, the Potency in experiment [19] is 26.6 µM (active). The compound was classed as inactive in [5] and in experiment [16].

For the compound `CCCCOC(=O)C(C)CC` (stereo unspecified), the Potency result in experiment [1], in experiment [2], in experiment [3], in experiment [13], in experiment [14] and in experiment [6] was “inactive” in each case. The Potency entry in experiment [7], in experiment [18], in experiment [20], in [9], in [10] and in experiment [12] was “inactive” in each case. Moreover, the Potency result in experiment [19] was “inactive”. The compound was classed as inactive in [5] and in [16].

Consider `Cc1cncc(C)c1`, for which the Potency result in experiment [1], in experiment [2], in [3], in [13], in experiment [14] and in [15] was “inactive” in each case. Besides, the Potency entry in experiment [6], in experiment [7], in experiment [8], in experiment [17], in experiment [18] and in [9] was “inactive” throughout. Besides, the Potency result in experiment [10], in experiment [12] and in experiment [19] was “inactive” in each case. For the same compound, the call in experiment [16] was inactive.

In the case of `C/C=C/c1ccc(OC)c(OC)c1`, the Potency result in experiment [1], in [2], in [3], in experiment [13], in [14] and in [6] was “inactive” each time. Besides, the Potency entry in experiment [17], in [18], in [20], in experiment [9], in [10] and in [19] was “inactive” throughout. The result in experiment [5] was inactive.

For the compound `O=S(=O)(O)c1cc(S(=O)(=O)O)c2ccc3c(S(=O)(=O)O)cc(S(=O)(=O)O)c4ccc1c2c43`, the activation in experiment [1] is -3.15% [at 19 µM]; in experiment [4], 3.07% [at 19 µM]; in experiment [15], -1.94% [at 19 µM]; in experiment [10], 1.38% [at 15.8 µM]; in [12], -0.321% [at 11.8 µM]. Also, the activity, negative = inhibition in experiment [2] was -6.24% [at 19 µM]; in experiment [11] it was -5.39% [at 10.5 µM]. The activity change, negative = cytotoxicity in experiment [13] is 1.19% [at 19 µM]; in experiment [14] it was 6.71% [at 19 µM]; in experiment [7], -2.62% [at 19 µM]; in experiment [17] it was -15.6% [at 18.9 µM]; in [18], -11.2% [at 19 µM]; in [19], 3.17% [at 19 µM]. In experiment [5], the cAMP activity change was 5.29% [at 18.9 µM]. Besides, the activity change, negative = inhibition in experiment [6] was -2.92% [at 19 µM].

As for `CCOC(=O)COc1ccc(C)cc1`, the Potency entry in [1], in experiment [2], in [3], in experiment [13], in experiment [14] and in experiment [6] was “inactive” in each case. Besides, the Potency entry in [7], in experiment [8], in experiment [17], in experiment [18], in [20] and in experiment [9] was “inactive” in each case. Besides, the Potency result in [10], in experiment [12] and in [19] was “inactive” each time. For the same compound, the outcome in experiment [5] and in experiment [16] was inactive.

In the case of `CCCCCCC(C)Nc1ccc(Nc2ccccc2)cc1` (stereo unspecified), the Potency result in [1], in [3], in experiment [9], in experiment [10], in experiment [11] and in experiment [12] was “inactive” in each case. Besides, the Potency in experiment [2] and in [8] was 48.6 µM (active) in each case.
